# Measurements published in the supplement of paper PMC10723795.
# ± gives the standard deviation of the averaged measurements.
# Test system: BJ5TA
# Test: nucleolar normality score relative to DMSO (fraction of DMSO control); RPE1 is a non-cancer human cell line; higher = more normal nucleoli (less nucleolar stress)
# Procedure: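 Selected screen hits were validated in hTERT lines (BJ5TA, CHON-002, RPE1) and cancer lines (DLD1, HCT116). Cells were immunostained for nucleolin and UBF and the nucleolar normality score was measured per field of view, with 4 fields per drug. Scores are normalized to each cell line's own DMSO control. Dose and time are not stated for this panel.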
row,SMILES,nucleolar normality score
1,Cc1cnc(CNC(=O)c2c(=O)c3ccc(N4CCCN(C)CC4)nc3n3c2sc2ccccc23)cn1,0.107 ± 0.0069
2,CN(C)CCNC(=O)c1cccn2c(=O)c3cc4ccccc4cc3nc12,0.0738 ± 0.013
3,CN1CC[C@H](c2c(O)cc(O)c3c(=O)cc(-c4ccccc4Cl)oc23)[C@H](O)C1 [Flavopiridol],0.202 ± 0.03
4,CCc1cnn2c(NCc3ccc[n+]([O-])c3)cc(N3CCCC[C@H]3CCO)nc12 [Dinaciclib],0.242 ± 0.0091
5,CC(C)C[C@H](NC(=O)[C@H](CCc1ccccc1)NC(=O)CN1CCOCC1)C(=O)N[C@@H](Cc1ccccc1)C(=O)N[C@@H](CC(C)C)C(=O)[C@@]1(C)CO1 [Carfilzomib],0.328 ± 0.027
6,CC(C)n1nc(-c2ccc3oc(N)nc3c2)c2c(N)ncnc21 [Sapanisertib],0.418 ± 0.049
7,Cc1nc(-c2cn3c(n2)-c2ccc(-c4cnn(C(C)(C)C(N)=O)c4)cc2OCC3)n(C(C)C)n1 [Taselisib],0.347 ± 0.013
8,COc1cccc2c1C(=O)c1c(O)c3c(c(O)c1C2=O)C[C@@](O)(C(=O)CO)C[C@@H]3O[C@H]1C[C@H](N)[C@H](O)[C@H](C)O1 [Doxorubicin],0.129 ± 0.025
9,CC(C)c1cc(C(=O)N2Cc3ccc(CN4CCN(C)CC4)cc3C2)c(O)cc1O [Onalespib],0.294 ± 0.019
10,COC[C@H](NC(=O)c1cnc(C)s1)C(=O)N[C@@H](COC)C(=O)N[C@@H](Cc1ccccc1)C(=O)[C@@]1(C)CO1 [Oprozomib],0.449 ± 0.043
11,CC(C)c1c2cc(-c3ccnc(NC4CCC(NC5CCOCC5)CC4)n3)ccc2nn1C (configuration not stated),0.317 ± 0.025
12,C=CCNC1=C2C[C@@H](C)C[C@H](OC)[C@H](O)[C@@H](C)/C=C(\C)[C@H](OC(N)=O)[C@@H](OC)/C=C\C=C(/C)C(=O)NC(=CC1=O)C2=O,0.306 ± 0.0062
